PNC assembly inh = High Content Assay for Compounds that inhibit the Assembly of the Perinucleolar Compartment; AID 2417, 2010; activity change (PNC), negative = inhibition, % at 10 µM; PC3M PTB-GFP, PNC prevalence imaging, 16 h; active compounds read low; 140,000 compounds, 3.1% hits;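 active means readout at or below -70, meaning at least 70% loss of cells showing the perinucleolar compartment, a nuclear body marking cancer cells; inconclusive means readout between -30 and a set limit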;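 further: plate controls were DMSO wells for no effect and camptothecin positive control wells for full effect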
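Read-out is percentage of cells bearing a perinucleolar compartment, from automated 20x imaging of fixed, Hoechst-stained PC3M PTB-GFP cells. Cells were seeded 4 h, then exposed 16 h to compound (23 nl of library stock) in duplicate plates.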
HPGD inh = qHTS Assay for Inhibitors of HPGD (15-Hydroxyprostaglandin Dehydrogenase). 15-hydroxyprostaglandin dehydrogenase [NAD(+)] (Homo sapiens), P15428. purified HPGD, NADH fluorescence kinetic, PGE2 substrate. Potency, µM, for the others: top-dose activity change, negative = inhibition, most hits filed as inhibitors. 150,000 compounds, 4.3% hits; further: potency means the concentration at half of the fitted maximal effect
Target sequence (P15428 whole entry, looked up): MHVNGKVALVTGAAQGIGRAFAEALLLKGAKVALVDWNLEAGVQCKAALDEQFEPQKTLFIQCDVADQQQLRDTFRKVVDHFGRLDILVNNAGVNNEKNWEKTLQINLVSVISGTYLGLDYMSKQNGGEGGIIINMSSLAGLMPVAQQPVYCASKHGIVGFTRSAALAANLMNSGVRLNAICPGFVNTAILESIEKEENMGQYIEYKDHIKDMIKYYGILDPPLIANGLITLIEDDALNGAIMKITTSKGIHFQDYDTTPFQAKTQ
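20 nM HPGD preincubated 15 min at room temperature with compound in 50 mM Tris-HCl pH 8, 0.01% Tween 20. Started with 1 mM NAD+ and 30 uM prostaglandin E2; NADH fluorescence (360/450 nm) read 5 times over 30-s intervals, last minus first.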
ALDH1A1 block = qHTS Assay for Inhibitors of Aldehyde Dehydrogenase 1 (ALDH1A1) | 220,000 compounds, 7.3% hits | Aldehyde dehydrogenase 1A1 (Homo sapiens), P00352 | Purified ALDH1A1, NADH fluorescence, propionaldehyde substrate | Potency, µM (titrated, usually from 75.3 µM), for inactives: top-dose activity, negative = inhibition, hits mostly inhibitors | AID 1030, 2008;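 further: potency means the concentration at half of the fitted maximal effect; plate controls were no enzyme wells and a reference inhibitor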
Numbers without * were called inactive; ? = inconclusive; nt = not tested or not shown; [ ] = dose if it differs, or a comment. In the library only some 11% were active in any assay of this set; here they are far more common. Unless noted, the call rests on the fitted dose curve; in most records, active means well fitted inhibition curve with a large enough effect (not every such curve was filed as active); inconclusive means small, poorly fitted or top-dose-only effect, or another doubt; inactive means no such curve, though single readings can be large or run the other way. Unless noted, on the % scale 0 is the no-effect control and ±100 the full control effect.

SMILES	PNC assembly inh	HPGD inh	ALDH1A1 block
Cc1c(C)c(C)c(S(=O)(=O)N2CCNCC2)c(C)c1C	nt	nt	6%
CCOC(=O)CN1C(=O)S/C(=C/c2ccc(N3CCCCC3)o2)C1=O	?	-8%	25µM*
Cc1ccc(C)c(NC(=O)/C(C#N)=C/c2ccc(Sc3nncn3C)c([N+](=O)[O-])c2)c1	-8	-10%	-8%
COc1ccc(NC(=O)CN2CCN(CC(=O)Nc3ccccc3Cl)CC2)c(OC)c1	?	1%	?
COc1cccc(NC(=O)CCNS(=O)(=O)c2cccc3nsnc23)c1	nt	nt	5%
O=C(c1ccco1)N1CCN(S(=O)(=O)Cc2ccccc2Cl)CC1	nt	nt	10µM*
CCCCc1ccc(NC(=O)COCC)cc1	-24	10µM*	14µM*
CCOC(=O)c1sc2nc(CSc3ccccc3)nc(N3CCCN(C)CC3)c2c1C	nt	nt	28µM*
CCCOC(=O)Nc1ccc(C(N)=O)cc1	?	-20%	?
CCCCCCCN1C2=NCCN2c2ccccc21	nt	nt	-6%
O=C(NNC(=S)Nc1ccc(OC(F)F)cc1)c1cc2c(s1)CCCC2	0	-19%	8.9µM*
COc1ccc(C(NC(=O)C2CCCCC2)c2c(O)ccc3ccccc23)cc1 (stereo not given)	52	-14%	-7%
C=CSc1sc(Cl)c(N(CC)CC)c1[N+](=O)[O-]	nt	nt	16µM*
O=C(CC(=O)c1ccccc1O)c1ccc(F)cc1	20	18µM*	-6%
COc1cc2c(cc1OC)C(C(C(=O)N(CCc1ccc(OC)c(OC)c1OC)CCc1ccc(OC)c(OC)c1OC)c1ccccc1)=NCC2 (stereo not given)	nt	-29%	?
Cc1sc2nc(CN3CCOCC3)nc(NS(=O)(=O)c3ccc4c(c3)OCCO4)c2c1C	18	-1%	1.3µM*
CCn1cc(C(=O)NCc2ccco2)c(=O)c2cc(S(=O)(=O)N3CCC(C)CC3)ccc21	19	-21%	?
CCN(CC)CCNc1ncnc2c1sc1nc(N3CCCC3)c3c(c12)CC(C)(C)OC3	nt	nt	-6%
CCC(=O)Nc1c(C)cc(C)cc1Cl	?	-19%	3%
CCCCOc1ccc(-n2nc(C)cc2C)nn1	?	-11%	1%
COc1ccc(NC(=O)CSc2nc3c(c(=O)n2-c2ccccc2OC)SCC3)cc1	-24	-5%	11µM*
CCc1ccc(OCc2nc(-c3ccccn3)no2)c(Br)c1	10	28µM*	0%
O=C(c1ccco1)N1CCC2(CC1)CN(Cc1cc(C(F)(F)F)cc(C(F)(F)F)c1)C2	nt	0%	?
CCOC(=O)C1=C(C)NC(=O)C1CC(=O)Nc1ccccc1 (stereo not given)	?	35µM*	24%
CC(=O)N1N=C(c2ccco2)CC1c1cccs1 (stereo not given)	-3	-15%	3.5µM*
SMILES	PNC assembly inh	HPGD inh	ALDH1A1 block
CCOC(=O)N1CCN(c2cc(=O)n(-c3cccc(C)c3)c(=O)[nH]2)CC1	nt	nt	-10%
O=C(CCc1nc(-c2ccccc2)no1)NC1CCCCC1	5	18µM*	?
CCn1c(C(=O)N2CCCC(C(=O)NCCCc3ccccc3)C2)cc2sccc21 (stereo not given)	179	-15%	?
CCCCNC(=S)Nc1ccc2cn[nH]c2c1	-84*	-12%	-1%
COC1=C[C@@H](C)C2CC3OC(=O)C[C@H]4C(C)=C(OC)C(=O)C([C@@]2(C)C1=O)[C@@]34C (stereo not given in full)	nt	-7%	4%
CCCCNC(=O)COC(=O)c1cc(C)oc1C	nt	nt	1%
Cc1cc(C(F)(F)F)nn1CC(=O)Nc1cccnc1	-10	-16%	11%
O=C(Cn1cnc2ccccc21)OCC(=O)N1CCc2ccccc2C1	8	-14%	28µM*
CC(C)(O)C#Cc1ccc(C(=O)N2CCN(c3ccc([N+](=O)[O-])cc3)CC2)cc1	nt	nt	20µM*
CCOc1ccccc1OCC(=O)Nc1ccc(S(=O)(=O)N(C)C)cc1	-86*	-13%	-8%
COc1ccc(CC(=O)N2CCN(C(=O)Cc3ccc(OC)cc3)CC2)cc1	0	-1%	-9%
CCC1(CC)NC(=O)N(CC(=O)OCC(=O)Nc2sccc2C#N)C1=O	nt	nt	-3%
COc1ccc(N2C(=O)C3C4C=CC(CC4)C3C2=O)c([N+](=O)[O-])c1 (stereo not given)	-18	-20%	?
CC1CCc2nc(NC(=O)CN3CCN(Cc4ccc5c(c4)OCO5)CC3)sc2C1 (stereo not given)	38	-18%	14µM*
CC(=O)c1cc(F)c(N2CCN(CCC#N)CC2)cc1C	25	-13%	28µM*
Nc1nnc(-c2cccc([N+](=O)[O-])c2)s1	nt	nt	3%
Cc1[nH]c2ccccc2c1C(=O)COC(=O)C1CC(=O)N(Cc2ccco2)C1 (stereo not given)	?	-10%	?
Cc1cc(C(=O)COc2cccnc2[N+](=O)[O-])c(C)n1-c1ccccc1	?	-5%	20µM*
Cc1ccc(C(=O)CC(=O)c2cc(Cl)ccc2O)cc1	23	28µM*	-2%
COc1cc2c(cc1OC)Cc1cc(OC)c(OC)cc1Cc1cc(OC)c(OC)cc1C2	nt	-1%	-4%
CC1=N[C@@](C)(COC(=O)[C@]2(C)N[C@](C)(CO)CO2)COC1=O	nt	0%	23%[13.5 µM]
COc1ccc(C(=O)OCC(=O)c2c(N)n(C)c(=O)n(C)c2=O)cc1OC	nt	nt	3%
Cn1ncc([N+](=O)[O-])c1C(=O)n1nnc2ccccc21	nt	nt	-3%
COc1ccc(N=Cc2ccc[nH]2)cc1	4	-7%	?
O=C(/C=C/c1ccccc1)NC(=S)N1CCSCC1	nt	nt	4%
SMILES	PNC assembly inh	HPGD inh	ALDH1A1 block
NC1=NC(=Nc2cccc(S(N)(=O)=O)c2)c2ccccc21	nt	nt	3%
Cc1ccccc1-c1ccc(=O)n(CC(=O)Nc2ccc(C(=O)N3CCCC3)cc2)n1	17	14µM*	?
Cc1nnc2sc(SCC(=O)Nc3nccs3)nn2c1=O	-12	-15%	9%
O=C(NCc1ccccc1)c1sc(=S)n2c1[nH]c(=O)c1ccccc12	60	?	?
CC(=O)c1ccc(Oc2nc3c(c(=O)n(C)c(=O)n3C)n2C)cc1	nt	nt	8%
COc1ccc(F)cc1S(=O)(=O)N1CCN(Cc2ccc3c(c2)OCO3)CC1	?	0%	-13%
CN1CCN(C(=O)c2cc3nc(-c4ccc(Cl)cc4)cc(C(F)(F)F)n3n2)CC1	1	?	?
O=C(C1CCCO1)N1CCN(C(=S)Nc2ccc(F)c(Cl)c2)CC1 (stereo not given)	nt	nt	-12%
CC1Cc2ccccc2N1C(=S)Nc1ccc(S(N)(=O)=O)cc1 (stereo not given)	?	-4%	-5%
